Assay outcomes as filed in PubChem.
Hits are enriched below; roughly 4.1% of the tested compounds scored in any of these assays.
AmpC no deterg = inhibitors of E. coli AmpC beta-lactamase without detergent; 330,000 compounds, 0.52% hits; AmpC nitrocefin hydrolysis, absorbance 480 nm, 0.0001% Triton; P00811; AID 485341; Potency, µM (top dose mostly 57.1 µM), for the others: at the highest dose activity change, negative = inhibition, usual class: inhibitors;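 also: plate controls were no compound for no effect and no enzyme for full effect; nearly all actives have a fitted effect of over 20% in size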
Target sequence (P00811 whole entry, looked up): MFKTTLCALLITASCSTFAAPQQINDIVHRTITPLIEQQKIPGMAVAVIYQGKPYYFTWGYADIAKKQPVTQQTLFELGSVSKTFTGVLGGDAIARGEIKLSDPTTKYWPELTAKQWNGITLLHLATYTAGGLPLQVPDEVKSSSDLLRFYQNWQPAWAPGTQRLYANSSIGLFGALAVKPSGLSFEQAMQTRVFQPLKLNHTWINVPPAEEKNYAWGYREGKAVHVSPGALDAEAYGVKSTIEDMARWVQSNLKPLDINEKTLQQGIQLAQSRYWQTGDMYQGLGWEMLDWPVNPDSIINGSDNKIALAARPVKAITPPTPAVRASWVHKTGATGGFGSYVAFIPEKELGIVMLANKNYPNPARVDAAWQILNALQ
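20 mM phosphate pH 7.0 + 0.01% (detergent screen) or 0.0001% Triton X-100; 5.3 nM AmpC reagent; cpd preinc 15 min RT; nitrocefin (800 uM stock) to start; A480 q20 s × 4 min; Activity was normalised to no-enzyme and no-compound control wells.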
Sm TGR inh = blocks Schistosoma mansoni thioredoxin glutathione reductase | purified TGR, DTNB reduction, TNB absorbance 405 nm | Potency, µM (top dose mostly 114 µM), for the others: at the top dose activity change, negative = inhibition, actives largely listed as inhibitors | 360,000 compounds, 3% hits; also: nearly all actives have a fitted effect of over 60% in size
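TGR 20 nM + NADPH 100 uM (dispensed conc.), cpd preinc 15 min RT; start with NADPH (500 uM addition) then DTNB (15 mM addition). Kinetic TNB absorbance, 405 nm filter. Four-parameter Hill fit across titration.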
AmpC detergent = AmpC beta-lactamase inhibition with detergent present; AmpC hydrolysis of nitrocefin, absorbance 480 nm, 0.01% Triton; Potency, µM (titrated, usually from 114 µM), for the others: at the highest dose activity change, negative = inhibition, most hits filed as inhibitors; 370,000 compounds, 0.041% hits; AID 485294;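 also: 0% = no-compound wells and -100% = no-enzyme wells; nearly all actives have a fitted effect of over 25% in size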
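20 mM phosphate pH 7.0 + 0.01% (detergent screen) or 0.0001% Triton X-100; 5.3 nM AmpC reagent; cpd preinc 15 min RT; nitrocefin (800 uM stock) to start; A480 q20 s × 4 min; Activity was normalised to no-enzyme and no-compound control wells.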
FMDV inh = antivirals against foot and mouth disease virus; FMDV antiviral cell-based qHTS; 410,000 compounds, 1.2% hits; Potency, µM (series often up to 57.9 µM), for the others: at the highest dose activity change, negative = inhibition, actives largely listed as inhibitors; AID 1159524; calls by dose curve; tested in HEK293T cells; also: read-out not given here; nearly all actives have a fitted effect of over 45% in size
AMA1 RON2 block = inhibitors of Plasmodium falciparum AMA1-RON2 interaction | AlphaScreen AMA1-biotinylated RON2 peptide binding | Potency, µM (series often up to 58.2 µM), without a hit: at the highest dose activity change, negative = inhibition, actives largely listed as inhibitors | 360,000 compounds, 0.2% hits | AID 720542;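 also: 0% = vehicle wells and -100% = peptide control; nearly all actives have a fitted effect of over 45% in size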
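AMA1 (3D7) with his tag at 25 nM final met compounds first, then biotinylated RON2 peptide at 25 nM; detection used donor plus acceptor beads, 10 µg/mL apiece, read by AlphaScreen after 30 min at room temperature.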
* hit, by the source's call; ? = inconclusive; . = no result shown. Unless noted, calls follow the shape of the dose curve; as a rule, active = well fitted curve in the direction sought with a large enough effect; inconclusive = small, poorly fitted or top-dose-only effect, or another doubt; inactive = no such curve, though single readings can be large; an effect the other way counts as inactive or inconclusive. Unless noted, % is scaled to controls: 0 for no effect and ±100 for the full control effect; potency is read from the fitted curve at half-maximal effect.

SMILES	AmpC no deterg	Sm TGR inh	AmpC detergent	FMDV inh	AMA1 RON2 block
COc1ccc2[nH]c(C)c(CCN(Cc3cccs3)C(=S)Nc3ccccc3)c2c1	-21%	-22%	?	-1%	2%
CCOC(=O)c1[nH]c2ccccc2c1NC(=O)CC(C)C	-13%	-10%	8%	0%	0%
C=CCN1C=C/C(=C\C=C(C#N)C#N)c2ccccc21	-14%	-10%	-15%	-22%	14µM*
O=C1CCC(=O)N1c1ccccc1-c1ccccc1	-5%	-25%	?	-14%	5%
Cc1ccc(NC(=O)Cn2c(=O)n(Cc3ccc(F)cc3)c(=O)c3cccnc32)cc1C	.	-2%	24%	-23%	.
Cc1ccc(NC(=O)CN(C)Cc2c(O)ccc3ccccc23)cc1	-25%	0.32µM*	-10%	-5%	20%
CC(C)(C)c1ccc(C(=O)CC(Sc2ccc(Cl)cc2)C(=O)O)cc1 (stereo not given)	-13%	11µM*	-8%	?	1%
CCOC(=O)N1CCN(C(=S)Nc2cccc(C)c2)CC1	-1%	2%	0%	-14%	15%
O=C(c1n[nH]c2c1CCCC2)N1CCC(n2c(C3CCCO3)nc3ccccc32)CC1 (stereo not given)	.	.	.	-3%	.
O=C(c1ccc2c3c(cccc13)CC2)C1CCCN(C(=O)c2ccc(=O)[nH]c2)C1 (stereo not given)	63%	40µM*	-4%	-13%	-1%
Cc1ccc2c(c1)c(C1=c3ccccc3=NC1=O)c(O)n2C	-17%	0%	?	?	-4%
CCOc1ccccc1N1CC(c2nc3ccccc3n2CCOc2ccc(OC)cc2)CC1=O (stereo not given)	.	0%	-4%	-12%	.
O=C(Nc1nc(-c2ccccn2)cs1)c1ccco1	-20%	32µM*	5%	12%	-59%
Cc1ccccc1CN1C[C@@H]2C[C@@H](c3cnc(N4CCOCC4)s3)N3CCC[C@@]23C1=O	105%	16µM*	-1%	-11%	1%
COc1ccc(CNC(=O)CN2C(=O)CC(c3ccc(C)c(C)c3)=Nc3ccccc32)cc1	.	6%	23%	38%	.
CCN(CC)CCCNC(=O)c1[nH]c2ccccc2c1Sc1ccc(Cl)cc1	140%	5µM*	6%	-23%	-6%
Cc1cccc(C(=O)Nc2nnc(S(=O)(=O)N(C)Cc3ccc(Cl)cc3)s2)c1	.	0%	-8%	-14%	.
O=C(CCn1cncn1)NCC1Cc2cc(-c3ccsc3)cc(Cl)c2O1 (stereo not given)	.	.	.	3%	.
COc1ccc2c(c1)c1c(c(=O)n(-c3ccccc3C)c(=O)n1Cc1cccc(C(F)(F)F)c1)n2C	.	-1%	22%	-21%	.
CCN1CCOC(=O)C1CC(=O)Nc1cccc(OC)c1 (stereo not given)	.	18µM*	6%	4%	.
COc1cc(C2/C(=C(/O)c3ccc(OCC(C)C)cc3)C(=O)C(=O)N2CCN(C)C)ccc1O (stereo not given)	8%	45µM*	?	.	1%
Cc1cccc(OCCSc2nc3ccc(NC(=O)COc4ccccc4)cc3s2)c1	.	-1%	?	0%	.
CC(/C=C/c1ccccc1)=N\Nc1nc2c(c(=O)[nH]c(=O)n2C)n1CCO	-1%	14µM*	10%	-15%	56%
CC1Cc2cc(S(=O)(=O)CCC(=O)NCc3ccco3)ccc2N1C(=O)C1CC1 (stereo not given)	4%	40µM*	-16%	2%	3%
CC(=O)NNC(=O)c1[nH]c2ccc(Cl)cc2c1-c1ccccc1	83%	-2%	5%	-1%	72%
SMILES	AmpC no deterg	Sm TGR inh	AmpC detergent	FMDV inh	AMA1 RON2 block
O=C(CCSc1nc(-c2ccco2)cc(C(F)(F)F)n1)N1CCCc2ccccc21	65%	40µM*	?	?	-3%
COc1cc(OC)c(CN2CCc3c([nH]c4ccccc34)C2)cc1Br	9%	35µM*	5%	-15%	-18%
COc1ccc(-c2cc(C(F)(F)F)n3ncc(C(=O)NCC4CCCO4)c3n2)cc1 (stereo not given)	-13%	-7%	-2%	0%	-1%
Cn1c(-c2cccc(OCc3ccccc3)c2)nc2c1c(=O)[nH]c(=O)n2Cc1ccccc1	-27%	-12%	-8%	35µM*	-1%
CCc1ccc(-c2nc(CS(=O)CC(=O)NCc3ccc4c(c3)OCO4)c(C)o2)cc1 (stereo not given)	66%	10µM*	1%	-10%	-3%
CCCOc1ccccc1C1CC(=O)Nc2cc3c(cc21)OCCO3 (stereo not given)	-32%	-6%	-6%	22µM*	-6%
Cc1ccc(CNS(=O)(=O)c2c(C(=O)N3CCCCCC3)c(C)n(C)c2C)cc1	34%	1%	-8%	42%	-2%
COc1ccc(Cl)cc1NS(=O)(=O)c1ccc2[nH]c3c(c2c1)CCCC3	.	9%	12%	30%	.
CCCCN(C)C(=O)c1ccc2c(c1)N(Cc1ccc(F)cc1)C(=O)c1ccccc1S2(=O)=O	.	-15%	0%	-7%	.
CC[C@@]1(c2cccc(C)c2)C(=O)N(C(=O)OC)N1C(=O)OC	-8%	1.6µM*	-12%	-21%	-3%
COc1cc(=O)n2c(c1C(=O)NC(C)c1ccco1)CCN(C(=O)c1ccc(F)cc1Cl)CC2 (stereo not given)	.	.	.	22%	.
C=CCNc1nc(C(=O)OCC(=O)c2ccc(C)c([N+](=O)[O-])c2)cs1	20µM*	-22%	2%	-1%	33%
COCCn1c(SCC(=O)c2ccc3c(c2)OCCO3)nnc1-c1ccoc1C	1%	28µM*	-14%	-13%	6%
Oc1c(CNc2ccccc2)cc(COCc2ccccc2)c2cccnc12	-32%	2.8µM*	?	?	.
CCOc1ccccc1NC(=O)CSc1nc2c(c(=O)[nH]1)CCC2	.	-3%	0%	6%	.
O=C1CCCc2nc(N3CCN(C(c4ccccc4)c4ccccc4)CC3)ncc21	-19%	?	-15%	22µM*	-19%
Cc1ccc(C(=S)NCS(=O)(=O)c2ccc(C)cc2)cc1	-19%	2.8µM*	-2%	10%	0%
CC(C)c1ccc(OCC(=O)Nc2c(C(=O)c3ccc(F)cc3)oc3ccccc23)cc1	.	0%	0%	-11%	.
Cc1[nH]nc2c1C(C1CC=CCC1)C(C#N)=C(N)O2 (stereo not given)	-44%	-15%	0%	25µM*	-3%
COc1ccc(CNC(=O)CCS(=O)(=O)c2ccc3c(c2)NC(=O)C(C)S3)cc1 (stereo not given)	-13%	-1%	-14%	?	0%
CC(C)CCNC(=O)CCc1nnc(Cc2c[nH]c3ccccc23)o1	35%	13µM*	7%	12%	0%
O=C(NC1CC1)[C@@H]1C[C@@H](Sc2nc3ccccc3[nH]2)CN1CC1CCCCC1	.	.	.	-10%	.
COCCn1c(C)c(C)c(S(=O)(=O)c2ccccc2)c1N	6%	1µM*	2%	-4%	-10%
COc1cccc(CN(C)CC(=O)Nc2cccc3ccccc23)c1	-13%	-3%	-3%	-18%	-7%
